Sampled rows, rich in hits. Any-hit rate of the full collection: about 0.43%.
N370S GC mod – inhibitors or activators of N370S glucocerebrosidase for Gaucher disease | P04062 | N370S GC spleen homogenate, 4MU-glucoside fluorescence | actives 0.092% (n = 330,000) | Potency, µM (titrated, usually from 59.4 µM), most hits filed as inhibitors
GAA inh – inhibitors of human lysosomal alpha-glucosidase; P10253; purified human GAA, 4-MU-alpha-glucoside fluorescence; Potency, µM (series often up to 76.9 µM), most hits filed as inhibitors; actives 0.005% (n = 200,000); AID 1466
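Compounds are titrated up to 77 uM against 4 nM human enzyme. Substrate 4-methylumbelliferyl-alpha-D-pyranoside (400 uM) reacts 20 min at room temperature in pH 5.0 buffer; liberated 4-methylumbelliferone is read at 440 nm.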
GLA spleen mod – inhibitors or activators of human alpha-galactosidase in spleen homogenate. AID 2107. actives 0.008% (n = 240,000). Potency, µM (highest dose often 80 µM), hits mostly inhibitors. human spleen homogenate, 4MU-alpha-Gal fluorescence, 40 min. P06280
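Human spleen homogenate (1 ug) as enzyme source, 4-methylumbelliferyl-alpha-D-galactopyranoside 1 mM final, citrate/phosphate pH 5.0 with 0.01% Tween-20. Compounds 40 min at 37C, NaOH/glycine stop; fluorescence Ex 365/Em 440, Hill-fit AC50.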
aGlu spleen mod – inhibitors or activators of human alpha-glucosidase in spleen homogenate; P10253; human spleen homogenate, 4-MU-alpha-glucoside fluorescence; Potency, µM (titrated, usually from 79.9 µM), hits mostly inhibitors; actives 0.006% (n = 240,000); AID 2112
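Enzyme source: human spleen homogenate, 1 ug/well. Buffer 50 mM citric acid/K phosphate pH 5.0, 0.01% Tween-20. 4-MU-alpha-glucoside 1 mM; 37 C x 40 min; NaOH/glycine stop; fluorescence.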
GAA glycogen – GAA glycogen-cleavage inhibition or activation; P10253; recombinant GAA, glycogen substrate, Amplex Red glucose oxidase fluorescence; Potency, µM (top dose mostly 76.4 µM), actives largely listed as inhibitors; actives 0.38% (n = 300,000);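 further: the screen sought inhibitors and activators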
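qHTS, 1536-well; enzyme 4 nM final; cpd up to 77 uM; substrate bovine liver glycogen 30 ug; 50 mM citrate/phosphate pH 5.0, 0.01% Tween-20; 37 C, 40 min; Amplex Red detection 45 min RT; Hill fit → AC50.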
GLA inh pH 4.5 – alpha-galactosidase A (human) inhibition, pH 4.5. activity change, negative = inhibition, % at 105 µM. 230,000 tested, under 10 active. purified enzyme, 4-MU-alpha-Gal fluorescence, pH 4.5. P06280
Target sequence (P06280 whole entry, looked up): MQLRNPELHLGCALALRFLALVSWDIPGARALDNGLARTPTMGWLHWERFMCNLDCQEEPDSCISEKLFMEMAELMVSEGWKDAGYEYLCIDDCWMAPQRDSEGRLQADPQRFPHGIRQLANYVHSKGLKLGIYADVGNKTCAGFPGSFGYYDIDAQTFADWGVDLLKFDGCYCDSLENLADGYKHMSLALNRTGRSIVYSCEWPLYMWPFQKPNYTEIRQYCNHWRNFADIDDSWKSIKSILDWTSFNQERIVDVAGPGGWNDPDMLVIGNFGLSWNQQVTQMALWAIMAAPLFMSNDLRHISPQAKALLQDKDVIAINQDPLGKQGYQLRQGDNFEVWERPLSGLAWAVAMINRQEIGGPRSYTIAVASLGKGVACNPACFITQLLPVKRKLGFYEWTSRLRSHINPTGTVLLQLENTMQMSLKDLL
Of the large screens only hits and unclear results are named; the others gave an inactive call. The call rests on the fitted dose curve; in most records, active means well fitted curve in the direction sought with a large enough effect; inconclusive means small, poorly fitted or top-dose-only effect, or another doubt; inactive means no such curve, though single readings can be large; an effect the other way counts as inactive or inconclusive.

COc1cc(/C=N/NP(=S)(c2ccccc2)c2ccccc2)ccc1O	N370S GC mod inconclusive, GAA glycogen 25µM
CCOc1cc(-c2nc3c(C)cccn3c2NCC2CCCO2)ccc1O (centres undefined)	GAA glycogen 35µM
O=C(NC1(C(F)(F)F)Oc2ccc(Cl)cc2O1)N1CCC2(CC1)OCCO2 (centres undefined)	GAA glycogen 8.9µM (no result: N370S GC mod)
O=C(O)C1Sc2[nH]c(=O)sc2C2c3cc(Cl)ccc3OC(=O)C12 (centres undefined)	GAA glycogen 16µM
CNNC	none (no result: GAA inh, GAA glycogen)
OC(c1ccc(Cl)cc1)(c1ccc(Cl)cc1)C(Cl)(Cl)Cl	none (no result: GAA inh, GAA glycogen, GLA inh pH 4.5)
O=c1c(O)c(-c2ccc(O)c(O)c2)oc2cc(O)cc(O)c12	N370S GC mod inconclusive, GAA glycogen inconclusive (no result: GAA inh)
NC1CCCC[C@H]1N (some centres undefined)	none (no result: GAA inh, GAA glycogen, GLA inh pH 4.5)
O=C1C2CCN(CC2)[C@@H]1Cc1ccc2ccccc2c1O	GAA glycogen 7.9µM
CN1C(=O)C(Cc2cccc3ccccc23)C(=O)N(C)C1=O	GAA glycogen inconclusive
Cc1cc2c(C(C)C)c(O)c(O)c(C=O)c2c(O)c1-c1c(C)cc2c(C(C)C)c(O)c(O)c(C=O)c2c1O	GAA inh inconclusive, GAA glycogen 8.9µM
O=C(NC1(C(F)(F)F)Oc2ccccc2O1)N1CCC2(CC1)OCCO2	GAA glycogen 5.6µM
CCCCCCCCCCCC[N+](C)(C)CCOc1ccccc1	N370S GC mod 4.5µM (no result: GAA inh, GAA glycogen, GLA inh pH 4.5)
Oc1ccc(/C=N/NP(=S)(c2ccccc2)c2ccccc2)cc1	N370S GC mod inconclusive
O=c1cc(-c2ccc(O)c(O)c2)oc2cc(O)cc(O)c12	N370S GC mod inconclusive, GLA spleen mod inconclusive, GAA glycogen 25µM (no result: GAA inh)
OC[C@@H]1[C@@H](O)[C@H](O)[C@H]2[C@@H](O)CCN21	aGlu spleen mod 28µM (no result: GAA inh, GAA glycogen, GLA inh pH 4.5)
Cc1cccn2c(NCC3CCCO3)c(C(C)C)nc12 (centres undefined)	GAA glycogen inconclusive
CN1CC(C(=O)c2ccc(Cl)cc2)C(c2ccc(N(C)C)cc2)C1 (centres undefined)	GAA inh inconclusive
CN1CC(C(=O)c2ccc(Cl)cc2)C(c2ccc(Cl)cc2Cl)C1 (centres undefined)	N370S GC mod 18µM (no result: GAA inh, GLA spleen mod, aGlu spleen mod, GLA inh pH 4.5)
CCOC(=O)CC(SP(=O)(OC)OC)C(=O)OCC (centres undefined)	none (no result: GAA inh, GAA glycogen, GLA inh pH 4.5)
C=C(C)[C@]12C[C@@H](C)[C@@]34OC(Cc5ccccc5)(O[C@@H]1[C@@H]3C=C(COC(=O)Cc1cc(OC)c(O)cc1I)C[C@]1(O)C(=O)C(C)=C[C@@H]41)O2	GLA inh pH 4.5 inconclusive (no result: GAA inh, GAA glycogen)
ClC1=C(Cl)C(Cl)(C2(Cl)C(Cl)=C(Cl)C(Cl)=C2Cl)C(Cl)=C1Cl	none (no result: GAA inh, GAA glycogen, GLA inh pH 4.5)
CC1CN(O)C2CCc3c(no[n+]3[O-])C12O (centres undefined)	GAA glycogen 8.8µM
CC[C@@H](CO)NC(=O)[C@H]1C=C2c3cccc4c3c(cn4C)C[C@H]2N(C)C1	none (no result: GAA inh, GAA glycogen)
CN1CCN(c2ccc3nccnc3c2)CC1	GLA spleen mod 35µM, aGlu spleen mod inconclusive
NS(=O)(=O)O	N370S GC mod inconclusive (no result: GAA inh, GAA glycogen, GLA inh pH 4.5)
OCCCc1ccc(O)c(O)c1	GAA glycogen 35µM (no result: GAA inh)
O=C1C(Cl)=C(Cl)C(=O)C(Cl)=C1Cl	none (no result: GAA inh, GAA glycogen)
O=C(N/N=C1/CN2CCC1CC2)c1cc2ccccc2cc1O	GAA glycogen 35µM
CN1CCC(=O)N(CCN=[N+]=[N-])CC1	GAA glycogen 50µM (no result: GAA inh, GLA spleen mod, aGlu spleen mod, GLA inh pH 4.5)
C[C@@H]1CC[C@@]2(OC1)O[C@H]1[C@@H](O)[C@H]3[C@@H]4CC[C@H]5C[C@@H](O[C@@H]6O[C@H](CO)[C@H](O[C@@H]7O[C@H](CO)[C@@H](O)[C@H](O[C@@H]8OC[C@@H](O)[C@H](O)[C@H]8O)[C@H]7O[C@@H]7O[C@H](CO)[C@@H](O)[C@H](O[C@@H]8O[C@H](CO)[C@@H](O)[C@H](O)[C@H]8O)[C@H]7O)[C@H](O)[C@H]6O)[C@H](O)C[C@]5(C)[C@H]4CC[C@]3(C)[C@H]1[C@@H]2C	none (no result: GAA inh, GAA glycogen, GLA inh pH 4.5)
Fc1ccc(C(OCCN2CCN(C/C=C/c3ccccc3)CC2)c2ccc(F)cc2)cc1	N370S GC mod inconclusive (no result: GAA inh, GAA glycogen, GLA inh pH 4.5)
COC1=CC(=O)O[C@@H](/C=C/c2ccc3c(c2)OCO3)C1	none (no result: GAA inh, GAA glycogen, GLA inh pH 4.5)
CN1[C@@H]2CC[C@H]1CC(O[C@@H](c1ccccc1)c1ccc(Cl)cc1)C2 (some centres undefined)	N370S GC mod 7.9µM (no result: GAA inh, GAA glycogen)
